Measured values: PubChem BioAssay AID504725 (Broad Institute, 2011)
Potency and affinity values are given separately. Activity calls are given as the source filed them. How the calls were made is not given here.

Each compound was assayed against KSHV LANA C-terminal domain (residues 932-1162) binding to LBS DNA (UniProt O40947) (assay: KSHV LANA DNA-binding disruption – biochemical, fluorescence polarization, cherry-picked samples, dose response (AID 504725)). Conditions: MBP-C-LANA / FAM-LBS DNA fluorescence polarization, percent change from plate compound-well median; series mostly up to 35 µM.

outcome, inactive:
Cc1cc(C)nc(SCC(=O)N/N=C/c2cc(C)n(-c3ccccc3C)c2C)n1
O=c1oc2ccccc2nc1/C=C(\O)c1ccc(Br)cc1
O=C(O)/C=C/c1ccccc1Oc1ccccc1
COc1cc(CN2CC(=O)N(c3cc(Cl)ccc3C)C2=S)cc(OC)c1OC
Oc1ccccc1C=Nc1ccccc1-c1nc2ccccc2[nH]1
CC1=[N+](C)N(c2ccccc2)C(=O)C1N=C/C=C/c1ccccc1 (stereo not drawn)
CCNC(=O)COC(=O)c1cccc(Br)c1
C/C(=N\Nc1nc2c(s1)CCCC2)c1ccc(Cl)cc1
N=C1/C(=C\c2ccc(Br)o2)C(=O)N=C2SC(CC(=O)N3CCOCC3)=NN12
CCOC(=O)C(C)(C)N(Cc1ccccc1C)S(=O)(=O)c1ccc(Cl)c([N+](=O)[O-])c1
CC(Sc1nc(-c2ccco2)nc2c1c(=O)n(C)c(=O)n2C)C(=O)O (stereo not drawn)
CC(C)=C1C2C=CC1C(C(=O)Nc1cc(C)ccc1C)C2C(=O)O (stereo not drawn)
CC(=O)N/C(=C/c1ccc(OS(=O)(=O)c2ccc(C)cc2)cc1)C(=O)Nc1ccc(C(=O)O)cc1
CCOc1ccc(C(C)NC(=O)c2ccccc2OCc2c(C)noc2C)cc1OCC (stereo not drawn)
CCC(=O)Nc1cccc(C(=O)/C=C/c2ccccc2)c1
Nc1cc(N)nc(SCC(=O)N2CCCCC2)n1
O=C(Nc1ccc2c(c1)OCO2)N1CCCc2ccccc21
COc1ccc(NC(=O)Cc2nnc(SCC(=O)Nc3nccs3)n2C)cc1
COc1ccc(/C=C/C(=O)NC(=S)Nc2ccc(S(N)(=O)=O)cc2)cc1
Cc1cc(S(=O)(=O)NC2CCN(Cc3ccccc3)CC2)c(C)cc1Cl
CC(=O)NC(C(=O)c1ccccc1)C(=O)c1ccccc1
O=S(=O)(NCc1cccnc1)c1ccc(Cl)s1
Fc1ccc(-c2cc(C(F)(F)F)nc(-n3cc(Cl)cn3)n2)cc1
O=C(Cn1c2ccccc2c2nc3n(c(=O)c21)CCS3)Nc1ccccc1C(F)(F)F
CCOc1ccccc1N1CCN(C(=O)c2ccc3nc(N)sc3c2)CC1
COc1ccc(Br)cc1CNC(=O)CCCc1cn(C)c2ccccc12
C/C(=N\NC(=O)CCc1c(C)n[nH]c1C)c1ccc([N+](=O)[O-])cc1
COc1cccc(OCCNc2ccc([N+](=O)[O-])cn2)c1
Cc1cc(N)ccc1N=Nc1c(C)n(C)n(-c2ccccc2)c1=O
O=C(O)c1cccc(NC2=Nc3cccc4cccc2c34)c1
O=C(O)/C(=C\c1cccs1)Sc1nnc(-c2ccc(F)cc2)o1
Cc1ccc(OCC(=O)O/N=C(\N)Cc2ccc([N+](=O)[O-])cc2)cc1C
CCCC1(C2CCCC2)NC(=O)NC1=O (stereo not drawn)
Cc1sc2nnn(CC(=O)N3CCN(C(=O)c4ccco4)CC3)c(=O)c2c1C
CSc1n[nH]c(=O)n1-c1cccc(Cl)c1
Cc1ccc(NS(=O)(=O)c2ccc(C(=O)NCCCN3CCCC3=O)cc2)cc1
CSc1nc(SC(C)C(=O)O)c2c3c(sc2n1)COC(C)(C)C3 (stereo not drawn)
COc1cc2c(cc1OC)CN(C(=O)c1ccc(S(=O)(=O)N3CCCC3)cc1)CC2
